# Assay results taken from PubChem BioAssay (NCATS).
# Inconclusive results are not listed. Entries that show only a call come without a potency. Activity calls are given as the source filed them. Calls come from the whole dose curve; as a rule, active = well fitted activation curve with a large enough effect; inconclusive = small, poorly fitted or top-dose-only effect; inactive = flat fitted curve, though single readings scatter.
# Test: qHTS for H2AX Agonists against the NCATS CANVASS Library (AID 1347378)
# Settings: CHO-K1 H2AX phosphorylation, HTRF TR-FRET, 3 h; series mostly up to 76.9 µM
# Excerpt: Natural products and their derivatives continue to be wellsprings of nascent therapeutic potential. However, many laboratories have limited resources for biological evaluation, leaving their previously isolated or synthesized compounds largely or completely untested. To address this issue, the Canvass library of natural products was assembled (https://tripod.nih.gov/canvass), in collaboration with academic and industry researchers, for quantitative high-throughput screening (qHTS) across a diverse set of cell-based and biochemical assays. The pure (>85% purity by liquid chromatography/mass spectrometry [LC/MS]) Canvass library of 346 natural products were submitted by 45 academic laboratories and companies around the world. We collected pure natural products to circumvent deconvolution and structure elucidation due to time and resource limitations. The library was formatted into 1536-well plates and evaluated in 50 qHTS (in an 11-pnt concentration series) bioassays with broad scope of disease-relevant mechanisms. The resulting data set from 50 different assays was then systematically analyzed to identify overall trends and specific natural products with interesting biological activities. Reported herein are the results of each individual qHTS and their corresponding assay protocol. This assay determines the levels of phospho-H2AX in cell lysates of Chinese hamster ovary CHO cells. It is based on time resolved fluorescence resonance energy transfer (TR-FRET). Two anti-H2AX antibodies are labeled with europium cryptate and d2, respectively. The increase of FRET levels is proportional to the concentration of phosphorylated H2AX. The results were expressed as the ratio of 665/615 nm emissions. National Center for Advancing Translational Sciences (NCATS), Rockville, MD National Institute of Health (NIH), Bethesda, Maryland
# H2AX assay protocol: The CHO-K1 cells suspended in culture medium containing 10% FBS were dispensed at 1000 cells/ 3 ul/well in 1536-well white wall/solid bottom plates (Greiner Bio-One North America, NC) using a Multidrop Combi (Thermo Fisher Scientific Inc., Waltham, MA). After the assay plates were incubated at 37C overnight, 23 nl of compounds at 15 concentrations (from 5-48 columns) or positive control (from 1 to 4 columns) were transferred to the assay plates using a Pintool station (Wako, San Diego, CA) into each well resulting in a final DMSO concentration of 0.76%. After 3hr incubation at 37C, 1 uL/well Supplemented Lysis buffer (diluted 100 fold blocking reagent in lysis buffer) (HTRF Phospho-H2A.X (S139) Assay kit from Cisbio US Inc., Bedford, MA) was added using a Flying Reagent Dispenser (FRD) (Aurora Discovery, CA). After 10sec spin at 1000 rpm in a plate centrifuge, the assay plates were incubated at room temperature for 30 min. Then followed by the addition of 1 uL/well detection buffer (containing a mixture of two antibodies, one labeled with cryptate, Anti pH2AX (S139)-K and another labeled with d2, Anti H2AX-d2) using FRD. After incubation at room temperature for 24 hr, the time resolved fluorescence at excitation 320 nm and emissions at 665 nm and 620 nm was measured using an Envision plate reader (PerkinElmer, Waltham, MA).
# Potency is the fitted concentration of half-maximal effect.
row,SMILES,Potency
1,COc1ccc(C23Oc4cc(OC)cc(OC)c4[C@](O)([C@H](c4ccccc4)C2C(=O)NCCCCNC(=O)c2ccccc2)[C@@H]3O)cc1 (stereo partly specified),inactive
2,COc1ccc2c3c([nH]c2c1)C(C)=NCC3,inactive
3,c1ccc2c3c([nH]c2c1)CNCC3,inactive
4,CCCC[C@@H]1CC[C@H]2CCCC(CCC)N12 (stereo partly specified),inactive
5,C=C1[C@@H](C)[C@H]2[C@H](Cc3ccccc3)NC(=O)[C@]23OC(=O)/C=C/[C@H](O)CCC[C@@H](C)C/C=C/[C@H]3[C@@H]1O,inactive
6,CCN1C[C@]2(C)CC[C@@H](O)[C@]34C1[C@H](C[C@H]23)C12CCC(CC14)[C@](O)(CO)[C@H]2O (stereo partly specified),inactive
7,CC[C@@H]1CN2CC[C@@]3(O)C(=Nc4cccc(OC)c43)[C@@H]2C[C@@H]1/C(=C\OC)C(=O)OC,inactive
8,COc1ccc2c(c1)[nH]c1c(C)nccc12,inactive
9,CO[C@@H](/C=C/CC/C=C/C(=O)O)[C@@H](O)[C@H](C)[C@@H](O)/C(C)=C/[C@H](C)C(=O)CCCC1CC(=O)NC(=O)C1,inactive
10,NCCc1ccccc1,inactive
11,C/C=C1/CN2CC[C@]34C(=Nc5ccccc53)[C@@H]2C[C@@H]1[C@H]4C(=O)OC,inactive
12,COC(=O)C1=C2Nc3ccccc3[C@@]23CCN2CC(C(C)=O)C1C[C@H]23 (stereo partly specified),inactive
13,CC1=CC(=O)C2=C(C)C[C@H](O)[C@@H]3[C@H](OC(=O)[C@@H]3C)[C@@H]12,inactive
14,C[C@]12CC(O)C3[C@@H](CCC4C[C@@H](O)CC[C@@]43CO)[C@@]1(O)CCC2C1=CC(=O)OC1 (stereo partly specified),inactive
15,CC[N@@+]1([O-])C[C@]2(C)CC[C@@H](O)[C@@]34C5C[C@H]6CC[C@@]5(C(C[C@H]23)C41)[C@H](O)[C@@]6(O)CO (stereo partly specified),inactive
16,C[C@@H]1CC[C@@H](c2ccoc2)N2C[C@@]3(CC[C@@H]12)CS[C@@]1(CC[C@H]2[C@H](C)CC[C@@H](c4ccoc4)N2[C@@H]1O)C3,10.9 µM (active)

row,SMILES,Potency
1,CCN1C[C@]2(C)CC[C@H](O)[C@]34C1C(C[C@H]23)[C@@]12CC[C@H](CC14)[C@](O)(COC(=O)c1ccc(OC)c(OC)c1)[C@H]2O (stereo partly specified),inactive
2,CNCCc1ccccc1,inactive
3,CCCCC[C@@H]1OC(=O)[C@@H](C)N(C)C(=O)[C@H](CCCCC)OC(=O)C(C)N(C)C(=O)[C@H](CCCCC)OC(=O)[C@@H](C)N(C)C(=O)[C@H](CCCCC)OC(=O)C(C)N(C)C1=O (stereo partly specified),inactive
4,CNCCc1c[nH]c2ccccc12,inactive
5,CO[C@@H](/C=C/CC/C=C/C(=O)O)[C@@H](O)[C@H](C)/C=C(\C)[C@@H](O)[C@H](C)C(=O)CCCC1CC(=O)NC(=O)C1,inactive
6,CNCCc1ccc(O)cc1,inactive
7,O=C(c1ccccc1O)c1[nH]c(Cl)c(Cl)c1-n1c(C(=O)c2ccccc2O)cc(Cl)c1Cl,inactive
8,CC1=CC2CC[C@@H]3[C@@H](C)C[C@H](C)[C@@H](C1)N23 (stereo partly specified),inactive
9,CN1C(=O)[C@]23CC4C(C)(C)[C@@]5(C[C@@]41CN2CC[C@@]3(C)O)C(=O)Nc1c5ccc2c1OC=CC(C)(C)O2 (stereo partly specified),inactive
10,CO[C@H](c1ccccc1)[C@H]1NC(=O)C(C)NC(=O)C(C[C@@H](C)CO)N(C)C(=O)[C@@H](C(O)c2cn(C(C)(C)C3CO3)c3ccccc23)NC(=O)C(C(C)C=C(C)C)NC(=O)C(CC(C)C)N(C)C(=O)C(C(C)C)NC1=O (stereo partly specified),inactive
11,CN(C)Cc1c[nH]c2ccccc12,inactive
12,CC=C1CN(C=O)[C@H]2C[C@@H]1[C@@H](C(=O)OC)[C@@]13CCOC21Nc1ccccc13 (stereo partly specified),inactive
13,CCC(=O)CCCCC[C@@H]1NC(=O)[C@H]2CCCCN2C(=O)[C@H]([C@@H](C)CC)NC(=O)[C@H](Cc2cn(OC)c3ccccc23)NC1=O,inactive
14,CCC[C@H]1CC[C@H]2[C@H](C)CCC[C@H]2N1,inactive
15,CC(=O)N[C@H]1CCN2CCC[C@H]12,inactive
